This is a sample that favours compounds with a hit; in the whole collection about 22% have one here.
LmPK inh – qHTS Assay for Inhibitors of Leishmania Mexicana Pyruvate Kinase (LmPK); AID 1721, 2009; 290,000 tested, 0.37% active; Q27686; Potency, µM (top dose mostly 57.5 µM), without a hit: at the highest dose activity change, negative = inhibition, most hits filed as inhibitors; purified LmPK, Kinase-Glo ATP luminescence, 1 h; further: potency means the concentration at half of the fitted maximal effect; on the % scale 0 is the no-effect control and ±100 the full control effect
Target sequence (Q27686 whole entry, looked up): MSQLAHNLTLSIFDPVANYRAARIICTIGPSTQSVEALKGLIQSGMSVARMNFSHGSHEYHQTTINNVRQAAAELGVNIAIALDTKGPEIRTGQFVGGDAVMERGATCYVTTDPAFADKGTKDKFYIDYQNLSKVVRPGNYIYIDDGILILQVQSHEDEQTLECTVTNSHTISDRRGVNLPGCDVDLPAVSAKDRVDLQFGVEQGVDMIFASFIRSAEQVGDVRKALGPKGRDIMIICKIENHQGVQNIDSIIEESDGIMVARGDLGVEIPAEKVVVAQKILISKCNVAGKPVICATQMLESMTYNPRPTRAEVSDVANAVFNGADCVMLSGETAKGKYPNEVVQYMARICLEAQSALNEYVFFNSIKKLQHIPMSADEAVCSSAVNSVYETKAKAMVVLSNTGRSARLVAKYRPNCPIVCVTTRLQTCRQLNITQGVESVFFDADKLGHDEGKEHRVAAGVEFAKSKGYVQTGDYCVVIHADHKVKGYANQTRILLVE
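In 50 mM imidazole pH 7.2 with 7 mM MgCl2, LmPK (0.1 nM) turned over PEP (0.5 mM) and ADP (0.1 mM) for 1 h at room temperature. Luciferase read-out of ATP.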
CHX counter – Cycloheximide Counterscreen for Small Molecule Inhibitors of Shiga Toxin; cell reporter, cycloheximide protein synthesis inhibition counterscreen; max response, %; 300,000 tested, 12% active; in the data active means max response mostly above about 13%, no sharp cut-off; inactive means mostly below about 14%; further: read at 38.3 µM for the half of the compounds with a filed dose; 0% is about no effect
Pf growth 48h – Primary qHTS for delayed death inhibitors of the malarial parasite plastid, 48 hour incubation; P. falciparum luciferase growth in erythrocytes, 48 h; Potency, µM (highest dose often 28.7 µM), for inactives: at the top dose activity change, negative = inhibition, usual class: inhibitors; 310,000 tested, 5.9% active; AID 504832, 2011; further: potency means the concentration at half of the fitted maximal effect; on the % scale 0 is the no-effect control and ±100 the full control effect
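First compound was added to culture medium, then infected red cells at 0.1% parasitemia and 2% hematocrit (final). After incubation at 37 C under 5% CO2, luciferase detection reagent was dispensed and light output recorded.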
Pf growth 96h – Primary qHTS for delayed death inhibitors of the malarial parasite plastid, 96 hour incubation; Potency, µM (titrated, usually from 28.7 µM), inactives show at the top dose activity change, negative = inhibition, actives largely listed as inhibitors; P. falciparum luciferase reporter growth, 96 h; 320,000 tested, 6.9% active; further: potency means the concentration at half of the fitted maximal effect; on the % scale 0 is the no-effect control and ±100 the full control effect
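Plates of compound plus infected erythrocytes (2% hematocrit, 0.05% parasitemia final) incubate 96 hours, 37 C, 5% CO2. Detection reagent added; reduced luminescence from the parasites' luciferase reporter flags inhibition.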
Shiga toxin inh – A qHTS for Small Molecule Inhibitors of Shiga Toxin | inhibition, % at 38.7 µM | AID 2315, 2010 | 290,000 tested, 9.2% active | Vero cells, Shiga toxin protein synthesis inhibition reporter; in the data active means inhibition mostly above about 28%, no sharp cut-off; inactive means mostly below about 43%; further: 0% is about no effect
Active calls of the source: *; i = inactive; u = inconclusive; x = not tested or not shown; + = active, no number; [ ] = dose if it differs, or a comment. Unless noted, the call rests on the fitted dose curve; in most records, active means well fitted inhibition curve with a large enough effect; inconclusive means small, poorly fitted or top-dose-only effect, or another doubt; inactive means no such curve, though single readings can be large or run the other way.

SMILES	LmPK inh	CHX counter	Pf growth 48h	Pf growth 96h	Shiga toxin inh
CCC(=O)NC(Nc1sc2c(c1C(=O)OC)CCCC2)(C(F)(F)F)C(F)(F)F	4%	3	3%	-2%	-10
O=C(O)c1ccc(COc2ccc3ccccc3c2/C=C2/NC(=O)N(c3ccccc3)C2=O)cc1	2%	2	5.9µM*	u	6
CN(C)S(=O)(=O)c1ccc(C(=O)NCC[N+]2(C)CCCCCC2)o1	-1%	1	u	9.3µM*	4
Cc1ccc(C(=O)NC(=S)Nc2cccc(-c3nc4ccccc4s3)c2)cc1	0%	27*	102%	-10%	60*
COc1ccccc1-c1nc(SCC(=O)Nc2cc(C)on2)c2c(=O)n(C)c(=O)n(C)c2n1	-5%	-2	7%	u	20
C/C(=N/NC(=O)c1ccoc1C)c1ccc(NC(=O)c2ccncc2)cc1	u	63*	105%	51%	104*
CCN(CC)CCCN=Cc1c(O)n(-c2ccccc2C)c(=O)c2ccccc12	0%	-1	u	u	-7
CC1=CC(C)(C)Nc2ccc(OC(=O)CN3C(=O)c4ccccc4C3=O)cc21	4%	35*	15µM*	31%	55*
COC(=O)Cn1c(CN2CCN(C(=O)c3ccco3)CC2)nc2c1c(=O)n(C)c(=O)n2C	0%	-1	18%	u	-8
CCn1cc(CN2CCCC(C(=O)Nc3ccc(-c4nc5ccccc5[nH]4)cc3)C2)c(C)n1 (centres undefined)	-15%	26*	2.1µM*	26%	34
NS(=O)(=O)c1ccc(CCn2c(=S)[nH]c3ccc(F)cc3c2=O)cc1	1%	-4	u	u	-4
COc1cc(NC(=O)c2cccs2)ccc1NC(=O)c1ccco1	4%	40*	44%	12%	127*
COc1ccc(/C=C2\SC(=S)N(CC(=O)NCCO)C2=O)cc1	-7%	21*	32%	u	30
O=C1C=C(NC2=CC3OC(c4ccccc4)OCC3OC2=O)CCC1 (centres undefined)	-3%	27*	-4%	2%	35*
FC(F)(F)c1cccc(N2CCC(N=CN3CCCCCC3)=N2)c1	1%	39*	u	u	49*
Cc1c(C(=O)O)oc2c(F)cccc12	0%	-1	16%	i	-3
COC(=O)c1ccc(NC(=O)Cn2nnc3ccccc32)cc1	-2%	38*	96%	5.2µM*	67*
Cc1occc1-c1nnc(SCC(=O)NC2CCCCC2C)o1 (centres undefined)	x	x	7%	-3%	x
CCOc1ccc(C(=O)N2CCc3ccccc32)cc1OCC	0%	8	u	-1%	13
Nc1sc(-c2ccccc2)c(Cc2ccccc2)c1C(=O)O	-1%[11.5 µM]	-3	6%	5%	-15
O=C(Nc1ccc(N2CCCC2)cc1)c1ccccc1[N+](=O)[O-]	4%	19*	33%	117%	80
OC1CCN(Cc2nc(Cc3ccccc3Cl)no2)CC1	3%	-2	39%	-21%	16
O=C(c1ccc2c(=O)n(Cc3ccc(Cl)cc3)c(=S)[nH]c2c1)N1CCOCC1	2%	26*	12%	23%	23*
CCc1cc(C(=O)N=Nc2c(O)[nH]c3c(Br)cc(Br)cc23)c2ccccc2n1	2%	-1	-24%	4.7µM*	-13
Nc1c(C(=O)O)sc2nc(-c3ccccc3)cc(-c3ccccc3)c12	-1%	-4	u	u	-2
SMILES	LmPK inh	CHX counter	Pf growth 48h	Pf growth 96h	Shiga toxin inh
CCN(CC)CCNCc1ccc(-c2ccc(Cl)cc2)o1	-5%	-3	u	12µM*	-35
O=C(c1cccnc1)N1c2ccccc2Sc2ccccc21	-2%[11.5 µM]	-8	u	-28%	-22
CN1/C(=C\C(=O)c2ccco2)C(C)(C)c2ccccc21	-1%	-2	1.7µM*	267%	13
CCCCOc1ccc(-c2nnc(-c3ccncc3)o2)cc1	-6%	17*	u	28%	56
O=C(NC(c1ccccc1)c1ccccc1)c1cccc(S(=O)(=O)NCc2ccccc2)c1	1%	-4	u	u	13
CCN(CC(=O)NCCCN1CCOCC1)S(=O)(=O)c1ccc(Cl)cc1	0%	-3	3%	8%	-11
Cc1cc(C(=O)CSc2nnnn2-c2ccc(Cl)cc2)c(C)n1CC1CCCO1 (centres undefined)	2%	0	-8%	-17%	-11
C/C(CCC(C)C)=N\Nc1cc(C)c2ccccc2n1	1%	7	u	17µM*	2
O=C(NCCC1=CCCCC1)c1ccc(Cl)c(S(=O)(=O)N2CCOCC2)c1	1%	12	5.9µM*	-9%	+
CC(=O)Nc1ccc(Nc2nnc(-c3ccc(C)c(S(N)(=O)=O)c3)c3ccccc23)cc1	-4%	-5	u	-2%	-4
CC(C)OC(=O)Cn1c(-c2ccccc2)c(-c2ccccc2)nnc1=O	2%	-3	-8%	-10%	-8
Cc1ccc(NC(=O)COC(=O)c2cc(=O)c3ccccc3o2)cc1F	x	x	-11%	31%	x
CSc1nnc(-c2cc3c(s2)-c2ccccc2CC3)o1	-4%	25*	80%	85%	80*
CC(=O)Nc1ccc(S(=O)(=O)NC2(C(F)(F)F)NC(=O)N(c3ccc(C)cc3)C2=O)cc1 (centres undefined)	-1%	-2	9%	9.3µM*	-10
CCc1ccc([C@@H]2CC=C(C(=O)O)[C@H](c3ccccc3F)N2S(=O)(=O)c2ccc(C)cc2)cc1	x	x	1%	31%	x
Cc1cc(C(=O)COC(=O)c2cccc(O)c2)c(C)n1C1CC1	x	x	164%	282%	x
Cc1ccc(OCCn2cncn2)c([N+](=O)[O-])c1	6%	-4	6%	u	14
Cc1nc2ccc(NC(=O)c3cc(Cl)ccn3)cc2s1	2%	62*	50%	179%	82*
COc1ccc(CNC(=O)C2CCC(=O)N(CCCN3CCCC3=O)C2)c(OC)c1 (centres undefined)	-11%	-1	5%	-21%	-6
O=C1NCCCC1C(=O)Nc1ccccc1C(F)(F)F (centres undefined)	-4%	-2	0%	0%	-14
CC(=O)Nc1ccc(NC(=O)c2ccc(NC(=O)c3ccccc3)cc2)cc1	-13%	19	9%	u	-18
COc1ccc(C(=O)C[n+]2ccccc2C)cc1	2%	-1	u	u	-5
COC(=O)c1ccc(NC(=O)CSc2nc3ccc(N4C(=O)C5C6C=CC(C6)C5C4=O)cc3s2)cc1 (centres undefined)	2%	23*	u	9.3µM*	4
C#CCNC(=O)C1=C[C@H](c2ccc(C(F)(F)F)cc2)C[C@H](OCCCCO)O1	4%	8.6*	u	u	42
COc1ccc(Oc2cnc3ccccc3n2)cc1	2%	31*	132%	157%	51*
